Assay results taken from PubChem BioAssay (NCI).
Compounds without any hit were thinned out: in the full panel of roughly 83,000, 20% have a hit.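 Plates (96-well) were seeded with cells, treated with compound at one concentration, and incubated for 48 hours before percent growth was determined.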 A number with no mark means an inactive call. Active and inactive are the calls of the source. How the source made its calls: active means growth percent below 10; inactive means the rest.

Test system: HL-60(TB) leukemia
Experiment: NCI-60 one-dose screen, 48 h (100 = growth as untreated, 0 = no growth, -100 = all killed)
Details: 10 µM unless noted

| SMILES | growth |
| --- | --- |
| CC(=O)O[C@H]1CC[C@@]2(C)C(=CC[C@@H]3[C@@H]2CC[C@]2(C)C(=O)N(O)C(=O)C[C@@H]32)C1 | 105% |
| C=C(C)[C@@H]1CC[C@]2(C)[C@H](C=CC3=C4C[C@@](C)(CO)CC[C@]4(C)CC[C@]32C)[C@@]1(C)CCCN | -58% (active) |
| C=CCn1c(SCC(=O)Nc2ccc(C(=O)/C=C/c3cc(OC)c(OC)c(OC)c3)cc2)nnc1-c1cc(-c2ccc(OC)cc2)nc2ccccc12 | 96.4% |
| COc1ccc(NC(=O)c2ccc(Nc3ncnc4c3cnn4-c3cccc(F)c3)cc2)cc1 | 94.9% |
| CCCCCCCCCCCCCCCCN=C(CC(=O)O)C(=O)O | 72.6% |
| COc1ccc2[nH]cc(/C=C3/C(=O)Nc4ccc(Cl)cc43)c2c1 | 53.4% |
| Cc1ccccc1NC(=O)CN(C)C | 87.9% |
| C/C=C/C1OCC(CC)C(CCC)O1 (centres undefined) | 88.1% |
| CCN1CCN(c2nc(NCCCNc3ccnc4cc(Cl)ccc34)c3ccccc3n2)CC1 | -51.4% (active) |
| O=C(Nc1ccc(Cl)c(Cl)c1)NS(=O)(=O)c1cnccc1Oc1ccc(F)cc1 | 54% |
| COc1ccc2c(c1)c(-c1nc(-c3cn(C)c4ccncc34)cs1)cn2C | 81.7% |
| Cc1cc(C)c(C(=O)OC(C)CNC2CCCCC2)c(C)c1 (centres undefined) | 87.5% |
| O=C(NCc1ccc(Cn2c(=O)sn(-c3ccc(Cl)cc3)c2=O)cc1)OCc1ccc2c(Cl)cc(Cl)c(O)c2n1 | 56.3% |
| c1ccc2cc(C[n+]3ccn(CCCCCCn4cc[n+](Cc5ccc6ccccc6c5)c4)c3)ccc2c1 | 87.9% |
